PubChem BioAssay (Tox21)
Inconclusive results are not listed. Calls of active or inactive are those of the source. Unless noted, the call rests on the fitted dose curve; in most records, active means well fitted curve in the direction sought with a large enough effect in the repeat runs; inconclusive means weak or mixed curves; inactive means no such curve, though single readings can be large; an effect the other way counts as inactive or inconclusive.

Experiments:
[1] = qHTS assay to identify small molecule agonists of the vitamin D receptor (VDR) signaling pathway - cell viability counter screen (AID 743224); further: series mostly up to about 63 µM; nearly all actives have a fitted effect of over 50% in size
Summary of the method: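 Cytotoxicity counter screen: VDR-bla cells, 16 h compound exposure at 37C, 5% CO2; CellTiter-Glo luminescence, 30 min RT, same wells as bla read.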

[2] = qHTS assay to identify small molecule antagonists of the vitamin D receptor (VDR) signaling pathway - cell viability counter screen (AID 743225); further: nearly all actives have a fitted effect of over 50% in size
Summary of the method: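 Cytotoxicity counter screen read by CellTiter-Glo luminescence (30 min, room temperature) in the same wells as the VDR-bla antagonist readout. HEK 293T VDR-UAS-bla cells had 16 h at 37C with compound and 3 nM (final) 1-alpha,25-dihydroxyvitamin D3, then 2 h with FRET substrate.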

[3] = qHTS assay to identify small molecule agonists of the NFkB signaling pathway (AID 1159509; active means well fitted curve in the direction sought with a large enough effect in the signal ratio in the repeat runs, not every such curve was filed as active; the % refers to the signal ratio; further: series mostly up to about 61 µM)
Summary of the method: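 Beta-lactamase reporter assay run in quantitative high-throughput format on an NF-kB-responsive ME-180 line, with 5 hr compound treatment and a FRET-based blue/green fluorescence readout.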

[4] = qHTS assay to identify small molecule agonists of the NFkB signaling pathway - cell viability counter screen (AID 1159515; calls by dose curve; further: series mostly up to about 61 µM; nearly all actives have a fitted effect of over 55% in size)
Summary of the method: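 ME-180 NFkB-bla cells, 2,000/well; overnight attach; compound 5 hr, 37 C/5% CO2; LiveBLAzer substrate 1.5 hr RT; then CellTiter-Glo in same wells, 30 min RT, luminescence read.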

[5] = qHTS assay to identify small molecule antagonists of the retinoid-related orphan receptor gamma (ROR-gamma) signaling pathway - cell viability counter screen (AID 1159520); further: nearly all actives have a fitted effect of over 50% in size
Summary of the method: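 Tet-on ROR gamma CHO cells (1,000/well) were plated 4 hr, given compounds in DMSO for 2 hr at 37 C, then induced with 1 uM final doxycycline for 16 hr. Viability was read as ATP by CellTiter-Glo luminescence after 30 min.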

[6] = molecular target: Nuclear receptor ROR-gamma (Homo sapiens) (UniProt P51449); assay: qHTS assay to identify small molecule antagonists of the retinoid-related orphan receptor gamma (ROR-gamma) signaling pathway (AID 1159521; further: top concentration of the series differs between compounds; nearly all actives have a fitted effect of over 50% in size)
Summary of the method: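 Antagonist read-out: drop in luminescence (ONE-Glo) from an RORE-LUC reporter in CHO cells with doxycycline-inducible ROR-gamma; 2 hr compound pretreatment, 1 uM doxycycline, 16 hr incubation at 37 C.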

[7] = qHTS assay to identify small molecule agonists of the AP-1 signaling pathway - cell viability counter screen (AID 1159525; calls by dose curve; further: nearly all actives have a fitted effect of over 55% in size)
Summary of the method: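 Each titration point was normalised to DMSO and tetra n-octyl ammonium bromide controls. The read was Cell Titer Glo luminescence after 30 min at RT, following 5 h compound exposure of ME-180 AP-1-bla cells at 37 °C.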

[8] = qHTS assay to identify small molecule agonists of the AP-1 signaling pathway (AID 1159526; calls by dose curve; further: potency means the concentration at half of the fitted maximal effect)
[9] = molecular target: Retinoic acid receptor RXR-alpha (Homo sapiens) (UniProt P19793); assay: qHTS assay to identify small molecule agonists of the RXR signaling pathway (AID 1159527; calls by dose curve; further: nearly all actives have a fitted effect of over 35% in size)
Sequence of Retinoic acid receptor RXR-alpha (Homo sapiens) (P19793 whole entry, looked up): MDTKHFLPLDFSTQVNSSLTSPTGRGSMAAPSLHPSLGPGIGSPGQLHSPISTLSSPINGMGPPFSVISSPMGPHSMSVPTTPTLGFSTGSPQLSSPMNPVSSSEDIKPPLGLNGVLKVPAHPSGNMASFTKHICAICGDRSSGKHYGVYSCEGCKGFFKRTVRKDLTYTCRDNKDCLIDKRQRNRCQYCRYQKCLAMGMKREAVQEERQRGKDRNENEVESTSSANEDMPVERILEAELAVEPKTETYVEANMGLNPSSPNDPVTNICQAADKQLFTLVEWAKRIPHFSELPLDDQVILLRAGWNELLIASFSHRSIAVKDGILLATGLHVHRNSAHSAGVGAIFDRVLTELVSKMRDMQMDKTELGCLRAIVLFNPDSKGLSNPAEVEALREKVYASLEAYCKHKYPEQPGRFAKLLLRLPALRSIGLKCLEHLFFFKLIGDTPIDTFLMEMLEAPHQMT
Summary of the method: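 Agonist-mode beta-lactamase reporter assay: HEK 293T RXR-alpha-UAS-bla cells treated 16 hr at 37 C with compounds, 9-cis retinoic acid as positive control. LiveBLAzer FRET substrate, 405 nm excitation, 460/530 nm emission.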

[10] = qHTS assay to identify small molecule agonists of the RXR signaling pathway - cell viability counter screen (AID 1159529)
Summary of the method: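 CellTiter-Glo luminescence gave viability in the wells also read for beta-lactamase. Cells (RXR-alpha-UAS-bla HEK 293T, 2% charcoal-stripped FBS medium) had 5 hr plating, then 16 hr compound exposure at 37 C; tetraoctyl ammonium bromide served as positive control.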

[11] = qHTS assay to identify small molecule antagonists of the retinoid acid receptor (RAR) signaling pathway - cell viability counter screen (AID 1159551); further: nearly all actives have a fitted effect of over 35% in size
Summary of the method: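 C3RL4 RARE-luciferase line; cpds + retinol 1 uM final, 6 h, 37 C/5% CO2; CellTiter-Glo ATP luminescence, 30 min RT.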

[12] = qHTS assay to identify small molecule antagonists of the retinoic acid receptor (RAR) signaling pathway (AID 1159552; further: nearly all actives have a fitted effect of over 50% in size)
Summary of the method: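 Luminescent RARE reporter read-out in C3RL4 cells: 6 hr co-treatment at 37 C of test compounds with retinol at 1 uM final. Cells plated overnight beforehand; luciferase reagent incubated 30 min at room temperature before reading.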

[13] = qHTS assay to identify small molecule agonists of the retinoic acid receptor (RAR) signaling pathway (AID 1159553)
Summary of the method: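 RARE-luc C3RL4 cells; overnight attachment 37 C/5% CO2; compound (DMSO) 6 hr; luciferase reagent, 30 min RT; luminescence read-out.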

[14] = qHTS assay to identify small molecule antagonists of the estrogen related receptor (ERR) signaling pathway (AID 1224819; further: nearly all actives have a fitted effect of over 50% in size; further: potency means the concentration at half of the fitted maximal effect)
Summary of the method: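 Luminescence readout (One-Glo, 30 min, RT) of ERR cell line after 18 h compound exposure at 37 C; cells seeded 2,000/well, pre-incubated 6 h, compounds pinned from DMSO stocks.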

[15] = qHTS assay to identify small molecule agonists of the estrogen related receptor (ERR) signaling pathway (AID 1224820)
Summary of the method: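 Following a 6 h settling period, 2,000 ERR cells per well receive DMSO-dissolved compounds by pin tool and incubate 18 h at 37 C; agonist activity is scored from One-Glo luminescence read 30 min post-addition.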

[16] = system: estrogen-related receptor alpha (ERRalpha) with PGC-1alpha coactivator, human; assay: qHTS assay to identify small molecule antagonists of the estrogen related receptor signaling pathway with the pleiotropic PPARgamma coactivator (PGC) (AID 1224821; calls by dose curve)
Summary of the method: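 Screening used NTP's PGC/ERR cells, dosed via pin tool with compound in DMSO alongside positive and negative controls. After 18 h at 37 C, One-Glo reagent sat 30 min at room temperature before luminescence detection.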

[17] = qHTS assay to identify small molecule antagonists of the estrogen related receptor signaling pathway with the pleiotropic PPARgamma coactivator (PGC) cell viability counter screen (AID 1224822;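 further: series mostly up to about 46 µM; viability read after 17.5 h compound exposure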)
Summary of the method: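 Fluorescence read-out of CellTiter-Fluor after 30 min at 37 C; PGC/ERR cells, 2,000 per well, had been exposed to DMSO-dissolved compounds for 17.5 h following a 6 h pre-incubation.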

[18] = qHTS assay to identify small molecule agonists of the estrogen related receptor signaling pathway with the pleiotropic PPARgamma coactivator (PGC) (AID 1224823)
Summary of the method: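 In this quantitative high-throughput screen, an 18 h, 37 C treatment of PGC/ERR cells with compounds in DMSO preceded a One-Glo luminescence read taken after 30 min at room temperature.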

[19] = qHTS assay to identify small molecule agonists of the endoplasmic reticulum stress response signaling pathway - cell viability counter screen (AID 1159517; calls by dose curve)
Summary of the method: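 Cytotoxicity of test compounds toward ESRE-bla HeLa cells was assessed after 5 hr exposure. The luminescent CellTiter-Glo signal was measured 30 min after reagent addition.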

Measured: Potency

CCN(CC)CCOC(=O)c1ccc(N)cc1
not listed: [19]
inactive: all other assays above

CCCCC/C(C=O)=C\c1ccccc1
not listed: [6] | [14] | [15] | [16] | [17] | [18] | [19]
inactive: all other assays above

C[C@]12CC[C@@H]3c4ccc(O)cc4CC[C@H]3[C@@H]1CCC2=O
inactive: [1] | [3] | [4] | [5] | [7] | [8] | [9] | [10] | [11] | [17]

C[C@]12CC[C@@H]3c4ccc(O)cc4C[C@@H](CCCCCCCCCS(=O)CCCC(F)(F)C(F)(F)F)[C@H]3[C@@H]1CC[C@@H]2O (stereo partly drawn)
active: [14] 7.22 µM
not listed: [6] | [16]
inactive: all other assays above

Cc1cccc(Nc2cc(Cl)nc(SCC(=O)O)n2)c1C
not listed: [2] | [9] | [14] | [15] | [16] | [17] | [18]
inactive: all other assays above

O=C1CCCCCN1
not listed: [6] | [14] | [15] | [16] | [17] | [18]
inactive: all other assays above

Cc1cccc(C)c1O
not listed: [2] | [6] | [14] | [15] | [16] | [17] | [18] | [19]
inactive: all other assays above

CC(C)=CCC/C(C)=C/CO
inactive: [1] | [2] | [4] | [5] | [6] | [7] | [8] | [9] | [10] | [11]

COC(=O)c1ccc(C=O)cc1
not listed: [14] | [15] | [16] | [17] | [18] | [19]
inactive: all other assays above

OCCCc1ccccc1
not listed: [2] | [6] | [14] | [15] | [16] | [17] | [18] | [19]
inactive: all other assays above

O=[N+]([O-])c1ccc(O)cc1
not listed: [2] | [6] | [14] | [15] | [16] | [17] | [18] | [19]
inactive: all other assays above

CO[C@H]1C=CO[C@@]2(C)Oc3c(C)c(O)c4c(O)c(c(/C=N/N5CCN(C)CC5)c(O)c4c3C2=O)NC(=O)/C(C)=C\C=C[C@H](C)[C@H](O)[C@@H](C)[C@@H](O)[C@@H](C)[C@H](OC(C)=O)[C@@H]1C
not listed: [6] | [14] | [15] | [16] | [17] | [18]
inactive: all other assays above

COc1cc2c(c(OC)c1OC)-c1ccc(OC)c(=O)cc1[C@@H](NC(C)=O)CC2
active: [8] 0.172 µM
not listed: [6] | [9] | [10] | [14] | [15] | [16] | [18]
inactive: all other assays above
